Measurements from PubChem BioAssay AID1789 (The Scripps Research Institute Molecular Screening Center, 2009).
Among all 290,000 compounds or so, about 2,700 (0.93%) were called active. This excerpt belongs to a sample that is enriched for actives. A number with no mark means an inactive call.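 Rule for the calls: active = inhibition above the screen-wide mean plus 3 SD, computed separately per campaign (cut at about 16% in these data); inactive = the rest.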

The compounds below were run on Heat shock protein HSP 90 (rabbit reticulocyte lysate; luciferase refolding) (assay: HSP90 inhibitors, primary screen, cell lysate, luminescence (AID 1789;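 note: 0% = DMSO wells and 100% = 60 µM geldanamycin wells; inhibitors lower the luminescence because luciferase stays unfolded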)). Settings: 3 h, at 5.6 µM, hits give high values.

| Structure (SMILES) | inhibition |
| --- | --- |
| O=c1c2ccccc2nc(-c2ccco2)n1-c1ccc(Br)cn1 | -1.12% |
| CC1=CC(=Cc2sc3ccccc3[n+]2C)C=C(C)O1 | 0.85% |
| CN1CCN(c2cc(N3CCNCC3)ccc2[N+](=O)[O-])CC1 | -3.02% |
| O=c1c2ccccc2nc(/C=C/c2ccco2)n1-c1ccccc1O | 19.4% (active) |
| O=C(NC(c1ccc(Cl)cc1)P(=O)(Oc1ccccc1)Oc1ccccc1)OCc1ccccc1 (stereo not given) | 1.96% |
| CN(c1ccccc1)c1ccc([N+](=O)[O-])c2nonc12 | 3.91% |
| COc1cccc(-c2nc3ccc(N4CCN(C)CC4)cc3[nH]2)c1 | 60.8% (active) |
| O=c1c2ccccc2nc(/C=C/c2ccc(F)cc2)n1-c1ccccc1O | -2.14% |
| CC(C)CN1CCN(Cc2ccccc2C(F)(F)F)CC1CCO (stereo not given) | -3.13% |
| Cc1nc2ccc(N3CCN(C)CC3)cc2nc1C | 1.77% |
